Screens from PubChem.
Shown are actives, neighbours in structure and some others; about 11% of the full set was active somewhere.
FLuc inh: inhibitors of firefly (Photinus pyralis) luciferase | P08659 | purified P. pyralis luciferase, luminescence, biochemical | Potency, µM (titrated, usually from 115 µM), usual class: inhibitors | 76,000 tested, 2.5% active | AID 1347043; also: nearly all actives have a fitted effect of over 65% in size
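FLuc 10nM, D-luciferin 10uM, ATP 10uM, Mg acetate 10mM, Tris acetate pH 7.5, Tween/BSA; cpd qHTS; enzyme added last; CCD luminescence.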
HEK cytotox: kills HEK 293 cells; HEK 293 viability, ATP luminescence (CellTiter-Glo), 48-72 h; Potency, µM (highest dose often 115 µM), for inactives: top-dose activity change, negative = cytotoxicity, most hits filed as inhibitors; 94,000 tested, 6.6% active; also: nearly all actives have a fitted effect of over 60% in size
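HEK 293 seeded at 250 cells/well receive compound via pintool. After 48 or 72 hr at 37 degree Celsius, 5% CO2 and 95% humidity, CellTiter-Glo is dispensed and luminescence read following 10 min at room temperature.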
NPR1 antag: antagonists of human natriuretic peptide receptor Npr1. HEK293 hNpr1 GloSensor cGMP, ANP-stimulated luminescence. Potency, µM (series often up to 46.3 µM), without a hit: at the top dose activity change, negative = inhibition, usual class: inhibitors. 76,000 tested, 1.6% active; calls by dose curve; also: nearly all actives have a fitted effect of over 60% in size
Target sequence (P16066 whole entry, looked up): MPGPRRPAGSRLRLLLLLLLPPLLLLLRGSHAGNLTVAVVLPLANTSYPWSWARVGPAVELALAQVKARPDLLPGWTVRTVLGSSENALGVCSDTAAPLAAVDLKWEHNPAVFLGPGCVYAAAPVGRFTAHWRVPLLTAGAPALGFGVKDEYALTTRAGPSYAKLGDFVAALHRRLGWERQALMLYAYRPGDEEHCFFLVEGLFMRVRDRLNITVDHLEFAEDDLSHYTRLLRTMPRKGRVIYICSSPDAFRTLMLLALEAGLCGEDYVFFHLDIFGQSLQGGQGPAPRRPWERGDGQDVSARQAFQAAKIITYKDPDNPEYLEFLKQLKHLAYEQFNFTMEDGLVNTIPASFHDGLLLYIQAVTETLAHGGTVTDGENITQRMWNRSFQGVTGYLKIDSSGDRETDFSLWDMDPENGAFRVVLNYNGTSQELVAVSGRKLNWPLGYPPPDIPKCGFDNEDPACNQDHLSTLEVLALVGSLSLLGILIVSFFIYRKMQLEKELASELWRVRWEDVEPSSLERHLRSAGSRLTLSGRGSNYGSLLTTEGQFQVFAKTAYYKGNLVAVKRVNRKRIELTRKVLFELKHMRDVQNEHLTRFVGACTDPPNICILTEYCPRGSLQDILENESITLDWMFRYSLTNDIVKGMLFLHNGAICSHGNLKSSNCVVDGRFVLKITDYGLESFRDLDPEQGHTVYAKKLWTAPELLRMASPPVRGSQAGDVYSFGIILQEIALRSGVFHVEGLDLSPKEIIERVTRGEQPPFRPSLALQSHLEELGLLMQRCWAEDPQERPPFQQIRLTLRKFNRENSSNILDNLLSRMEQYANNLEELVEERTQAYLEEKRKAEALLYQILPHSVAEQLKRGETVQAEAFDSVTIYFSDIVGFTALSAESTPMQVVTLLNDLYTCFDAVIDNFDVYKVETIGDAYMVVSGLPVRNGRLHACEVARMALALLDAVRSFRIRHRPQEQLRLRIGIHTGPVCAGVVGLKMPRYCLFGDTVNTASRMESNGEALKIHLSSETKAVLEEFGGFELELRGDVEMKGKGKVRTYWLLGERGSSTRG
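Compound pre-incubated 30 min at room temperature on GloSensor-loaded HEK293 cells stably carrying hNpr1 and the pGS-40F cGMP biosensor. Stimulation uses hNppA at 0.1 nM final; luminescence is taken at baseline and 20 min post-agonist.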
NIH3T3 tox: NIH 3T3 cell cytotoxicity; NIH 3T3 viability, CellTiter-Glo ATP luminescence, 48-72 h; Potency, µM (highest dose often 96.7 µM), for the others: at the highest dose activity change, negative = cytotoxicity, hits mostly inhibitors; 94,000 tested, 4.3% active; also: nearly all actives have a fitted effect of over 55% in size
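Luminescent ATP readout (CellTiter-Glo, 10 min RT) after 48 or 72 hr compound exposure of NIH 3T3 cells seeded at 400 cells/well in 1536-well format; quantitative HTS.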
* hit, by the source's call; i = inactive; ? = inconclusive; nt = no result given; ! = not confirmed by another sample; [ ] = remark or other dose. Unless noted, calls follow the shape of the dose curve; as a rule, active = well fitted curve in the direction sought with a large enough effect; inconclusive = small, poorly fitted or top-dose-only effect, or another doubt; inactive = no such curve, though single readings can be large; an effect the other way counts as inactive or inconclusive. % is scaled to controls: 0 for no effect and ±100 for the full control effect; potency is read from the fitted curve at half-maximal effect.

SMILES | FLuc inh | HEK cytotox | NPR1 antag | NIH3T3 tox
O=C(NCC1CC1)c1ccc2nnc(C3CCCC3)n2c1 | nt | 2.4%[172 µM] | nt | -9.5%[138 µM]
COc1ccccc1CNC(=O)C1CCCN1Cc1ccc(-c2cc(C)cc(C)c2)cc1 (centres undefined) | nt | 39.8µM* | nt | 39.8µM*
CC1=C[C@@H](CNCc2ccncc2)[C@H](C(C)C)C[C@H]1Cc1nnc(-c2ccccc2F)o1 | i | 20µM* | ? | ?
COc1ccc(Nc2ccnc(N3CCCC3C(=O)NCc3ccccc3)n2)cc1 (centres undefined) | nt | ? | nt | -24.2%
Clc1cc(NCc2ccccc2Cl)n2nccc2n1 | i | ? | ? | 20µM*
CCOc1ccc(CN2CCOc3ccc(C(=O)NCc4ccccc4F)cc3C2)cc1 | i | 39.8µM* | ? | ?
O=C1Nc2ccccc2C12CCN(Cc1ccccc1)C2 (centres undefined) | nt | -26.2%[172 µM] | nt | -12.0%[138 µM]
COc1ccc(NC(=O)N2C[C@@H]3C[C@H](C2)c2ccc(NC(=O)COc4ccccc4)c(=O)n2C3)cc1 | ? | -23.5% | 0.6% | -27.3%
CC(C)Cc1cnc(-c2ccccc2)[nH]1 | nt | 100µM* | nt | ?
OCCC1CN(Cc2nc3ccccc3s2)CCN1Cc1ccc(F)c(F)c1 (centres undefined) | i | 79.4µM* | -29.5% | -22.8%
COc1ccc(-c2cnc3[nH]cc(CC(=O)N4CCC(OC)CC4)c3c2)cc1 | 22.4µM* | ? | -13.1%[70.6 µM] | ?
COc1ccc2nc([C@H]3CCN(Cc4ccc(F)cc4)C3)[nH]c2c1 | 50.1µM* | 79.4µM* | -15.3%[70.6 µM] | 112µM*
O=C(NCc1ccc(F)cc1)c1cc(-c2ccc(Cl)cc2Cl)c2nncn2n1 | nt | 89.1µM* | nt | 44.7µM*
Cc1cc(-c2nccc3c(=O)cc(N(C)c4ccccc4)oc23)ccn1 | i | ? | -1.4%[70.6 µM] | 10µM*
Cc1noc(C)c1-c1cc(-c2cccc3cc[nH]c23)cn2cncc12 | i | ? | ? | 28.2µM*
Oc1ccc(-c2nc(C3CC3)nc3c2CN(Cc2ccc(C(F)(F)F)cc2)CC3)cc1 | i | 89.1µM* | -1.8% | ?
Cc1cn2nc(C(=O)NCc3ccc(C(C)C)cc3)cc2c(=O)[nH]1 | 14.1µM* | ? | 10.9% | -30.5%
CC1=C[C@@H](CNCc2ccccn2)[C@H](C(C)C)C[C@H]1Cc1nnc(-c2ccccc2F)o1 | i | 22.4µM* | -20.8%[70.6 µM] | ?
O=C(NCC1CCNC1)C1CCN(c2nc(-c3ccccc3)nc3c2CCC3)CC1 (centres undefined) | i | ? | 1.2% | 79.4µM*
O=C(CCC1CCN(C(=O)c2ccccc2Cl)CC1)NC1CC1 | i | -5.8% | 4.4% | -4.4%
CC(C)N1C(=O)C2(CCCC2)C1C(=O)NCc1cc(F)cc(F)c1 (centres undefined) | i | -1.4% | 5.3% | 4.6%
O=C1NC2(CCN(Cc3ccccc3C(F)(F)F)CC2)COc2ccccc21 | i | -2.6% | 0.0% | i
O=C(C1CC1)N1CC[C@H](c2nc3ccccc3s2)C1 | i | -11.8%[230 µM] | 3.5%[70.6 µM] | -7.9%[174 µM]
O=C(C1CCCC1)N1CCC2(CC1)CC(c1cccc(C(F)(F)F)c1)=NO2 | nt | 44.7µM* | nt | ?
C=CCN(CC=C)Cc1c(C(=O)N2CCN(C3CCCCC3)CC2)nc2ccccn12 | i | ? | 13.5% | -20.4%
SMILES | FLuc inh | HEK cytotox | NPR1 antag | NIH3T3 tox
COc1ccc(-c2cc(N3CCCN(C(=O)c4ccc5[nH]ccc5c4)CC3)n[nH]2)cc1 | ? | ? | -2.2% | ?
CCC(=O)Nc1ccc(C2(C(=O)N3CCC(N4CCCCC4)CC3)CCCCC2)cc1 | i | -25.2% | -2.4% | -17.1%
COc1ccc(Cc2nc3nccc(-c4ccc(OC)c(OC)c4)n3n2)cc1 | i | ? | 0.5% | 14.1µM*
CCCNC(=O)CC(c1ccc(F)cc1)c1c[nH]c2ccccc12 (centres undefined) | i | ? | -12.2% | ?
CN1CCC(N2C[C@@H]3C[C@H]2C(=O)N(Cc2ccc(OC(F)(F)F)cc2)c2ccccc2O3)CC1 | i | ? | -3.3% | 39.8µM*
COc1cccc(CN2Cc3nc(-c4ccncc4)ccc3OCC2=O)c1 | i | ? | -29.2%[70.6 µM] | ?
COc1ccc(NC(=O)C2=NO[C@@H]3CN(CCc4ccccc4)C[C@H]23)cn1 | i | 100µM* | 0.9%[70.6 µM] | -22.5%[138 µM]
Cn1ccnc1C(=O)N1CCC(N2C(=O)C3(CCCC3)C2c2ccccc2)CC1 (centres undefined) | i | -8.3% | 0.5% | ?
O=C(C1CCCN([S+](=O)([O-])c2cccs2)C1)N1CCC(N2CCOCC2=O)CC1 (centres undefined) | nt | -8.2% | nt | -7.5%
Cc1cc(CNC(=O)c2cccc(F)c2F)c2[nH]c(C)c(C)c2c1 | i | 35.5µM* | 4.5% | ?
COCC1CN(Cc2ccc(Br)cc2)CC12CCNCC2 (centres undefined) | i | ? | -10.0% | ?
CN(C)[S+](=O)([O-])c1ccc2c(c1)OCCN(Cc1ccccc1Cl)C2 | i | ? | -29.6%[70.6 µM] | 56.2µM*
COCCN1C(=O)CCc2cc(NC(=O)c3ccc(OC(F)(F)F)cc3)ccc21 | ? | ? | -7.6% | ?
O=C(c1ccc(Cl)cc1)N1CCN(c2cc(-c3ccc(F)cc3)[nH]n2)CC1 | i | ? | ? | 35.5µM*
NC(=O)c1cccc(-c2cc(-c3ccncc3)c3cncn3c2)c1 | i | ? | 2.1%[70.6 µM] | 35.5µM*
COc1ncccc1Nc1cnc2ccc(N(C)C)nn12 | i | ? | -8.0%[70.6 µM] | ?
O=C(NCC(F)(F)F)C1CCN(c2nccc(Nc3ccccc3F)n2)CC1 | nt | ? | nt | -32.4%
Cc1ccccc1C(=O)N1CCC(CCC(=O)NCCC(C)C)CC1 | ? | -26.6% | -4.9% | -24.5%
CC(C)c1nc2c(c(-c3ccc(Cl)cc3)n1)CCN(Cc1ccc(F)cc1)CC2 | nt | 39.8µM* | nt | ?
COc1ccc(-c2cn3cc(C(=O)N(C)C)nc3s2)cc1 | nt | ? | nt | 89.1µM*
COC(=O)[C@@H]1Cc2ncn(Cc3ccc(Cl)cc3)c2CN1C(=O)c1ccccc1 | i | 3.7%[172 µM] | 1.2%[70.6 µM] | -27.1%[174 µM]
c1cc(-c2cc(-c3ccc4cn[nH]c4c3)cn3cncc23)ccn1 | i | 63.1µM* | -2.2%[70.6 µM] | 17.8µM*
COc1ccc(CC(=O)Nc2ccc3n(c2=O)C[C@H]2C[C@@H]3CN(C(=O)c3ccc4ccccc4c3)C2)cc1 | i | -28.2% | -11.7% | ?
COc1ccc(-c2nc(-c3c(C)noc3C)cc3cc(CO)oc23)cn1 | i | ? | 1.7%[70.6 µM] | ?
O=C1NC2(CCN(Cc3ccsc3)CC2)COc2ccccc21 | i | 63.1µM* | -16.6%[70.6 µM] | ?
O=c1n(-c2ccc(C(F)(F)F)cc2)nc2n1CCN(Cc1ccc(C(F)(F)F)cc1)C2 | i | 35.5µM*! | ? | ?
